# Assay results: PubChem BioAssay (NCATS)
# Results filed as inconclusive are left out. Where a call stands in place of a potency, no number is given. Active and inactive are the calls of the source. Calls follow the shape of the dose curve; as a rule, active = well fitted curve in the direction sought with a large enough effect; inconclusive = small, poorly fitted or top-dose-only effect, or another doubt; inactive = no such curve, though single readings can be large; an effect the other way counts as inactive or inconclusive.
# Key:
# [1] = S16 Schwann cell viability assay (CellTiter-Glo assay) (AID 624031);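 also: cellular ATP luminescence as a viability measure; nearly all actives have a fitted effect of over 70% in size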
# Summary of the method: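 Luminescent ATP read-out (CellTiter-Glo) after 24 h compound exposure of native S16 rat Schwann cells at 37 °C. Signals were normalized between cell-free wells and DMSO-treated cells, set as 0% activity.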
# [2] = S16 Schwann cell PMP22 intronic element firefly luciferase assay (AID 624032); also: nearly all actives have a fitted effect of over 30% in size; also: potency is read from the fitted curve at half-maximal effect
# Summary of the method: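 Luciferase reporter of PMP22 intronic-element expression in stably transfected S16 rat Schwann cells, read by ONE-Glo luminescence after 24 h compound exposure at 37 C. Activity scaled between DMSO (0%) and positive-control PTC124; concentration-effect curves quality-classified.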
# [3] = test system: CP194; test: qHTS profiling for inhibitors of Plasmodium falciparum proliferation (AID 504749); also: nearly all actives have a fitted effect of over 60% in size; also: potency is read from the fitted curve at half-maximal effect; conditions: P. falciparum in erythrocytes, SYBR Green DNA, 72 h; series mostly up to 12.8 µM
# Summary of the method: (§1)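 In a 72 h erythrocytic culture (37 C, humidified, 5% CO2) at 2.5% hematocrit and 0.3% starting parasitemia, compounds were tested; SYBR Green I in detergent lysis buffer stained parasite DNA overnight.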
# [4] = test system: CP201; test: as above; conditions: P. falciparum in erythrocytes, SYBR Green DNA, 72 h; series mostly up to 12.8 µM
# Summary of the method: as §1
# [5] = test system: CP203; test: as above; conditions: P. falciparum in erythrocytes, SYBR Green DNA, 72 h; series mostly up to 12.8 µM
# Summary of the method: as §1
# [6] = test system: CP211; test: as above; conditions: P. falciparum in erythrocytes, SYBR Green DNA, 72 h; series mostly up to 12.8 µM
# Summary of the method: as §1
# [7] = test system: CP256; test: as above; conditions: P. falciparum in erythrocytes, SYBR Green DNA, 72 h; series mostly up to 12.8 µM
# Summary of the method: as §1
# [8] = test system: CP266; test: as above; conditions: P. falciparum in erythrocytes, SYBR Green DNA, 72 h; series mostly up to 12.8 µM
# Summary of the method: as §1
# [9] = test system: CP268; test: as above; conditions: P. falciparum in erythrocytes, SYBR Green DNA, 72 h; series mostly up to 12.8 µM
# Summary of the method: as §1
# [10] = test system: CP291; test: as above; conditions: P. falciparum in erythrocytes, SYBR Green DNA, 72 h; series mostly up to 12.8 µM
# Summary of the method: as §1
# [11] = test system: CP297; test: as above; conditions: P. falciparum in erythrocytes, SYBR Green DNA, 72 h; series mostly up to 12.8 µM
# Summary of the method: as §1
# [12] = test system: CP325; test: as above; conditions: P. falciparum in erythrocytes, SYBR Green DNA, 72 h; series mostly up to 12.8 µM
# Summary of the method: as §1
# [13] = test system: CP335; test: as above; conditions: P. falciparum in erythrocytes, SYBR Green DNA, 72 h; series mostly up to 12.8 µM
# Summary of the method: as §1
# [14] = test system: DIV30; test: as above; conditions: P. falciparum in erythrocytes, SYBR Green DNA, 72 h; series mostly up to 12.8 µM
# Summary of the method: as §1
# [15] = test system: Dd2; test: as above; conditions: P. falciparum in erythrocytes, SYBR Green DNA, 72 h; series mostly up to 12.8 µM
# Summary of the method: as §1
# [16] = test system: P93_24; test: as above; conditions: P. falciparum in erythrocytes, SYBR Green DNA, 72 h; series mostly up to 12.8 µM
# Summary of the method: as §1
# [17] = test system: P94_40; test: as above; conditions: P. falciparum in erythrocytes, SYBR Green DNA, 72 h; series mostly up to 12.8 µM
# Summary of the method: as §1
# [18] = test system: PC26; test: as above; conditions: P. falciparum in erythrocytes, SYBR Green DNA, 72 h; series mostly up to 12.8 µM
# Summary of the method: as §1
# [19] = test system: TAB109; test: as above; conditions: P. falciparum in erythrocytes, SYBR Green DNA, 72 h; series mostly up to 12.8 µM
# Summary of the method: as §1
SMILES,outcome [1],Potency [2],Potency [3],Potency [4],Potency [5],Potency [6],Potency [7],Potency [8],Potency [9],Potency [10],Potency [11],Potency [12],Potency [13],Potency [14],Potency [15],Potency [16],Potency [17],Potency [18],Potency [19]
CC1(C)OC2CO[C@]3(COS(N)(=O)=O)OC(C)(C)OC3C2O1 (some centres not stated),inactive,inactive,inactive,inactive,inactive,inactive,inactive,inactive,inactive,inactive,inactive,inactive,inactive,inactive,inactive,inactive,inactive,inactive,inactive
COc1ccc(CC(N)C(=O)NC2C(CO)OC(n3cnc4c(N(C)C)ncnc43)C2O)cc1 (configuration not stated),,1.28 µM (active),1.07 µM (active),1.51 µM (active),1.51 µM (active),0.478 µM (active),1 µM (active),1.2 µM (active),1.51 µM (active),1.07 µM (active),1.2 µM (active),1.07 µM (active),757 nM (active),849 nM (active),355 nM (active),708 nM (active),891 nM (active),0.849 µM (active),0.891 µM (active)
COC1C=CO[C@@]2(C)Oc3c(C)c(O)c4c(O)c(c5c(nc6cc(C)ccn65)c4c3C2=O)NC(=O)/C(C)=C\C=CC(C)C(O)[C@@H](C)C(O)C(C)[C@@H](OC(C)=O)C1C (some centres not stated),inactive,,12 µM (active),,,15.1 µM (active),,,12 µM (active),13.5 µM (active),4.26 µM (active),,13500 nM (active),1350 nM (active),12600 nM (active),3980 nM (active),5010 nM (active),1.2 µM (active),11.2 µM (active)
CC(C)=CCC[C@](C)(O)C1CC=C(C)CC1 (some centres not stated),inactive,inactive,inactive,inactive,inactive,inactive,inactive,,inactive,inactive,inactive,inactive,inactive,inactive,inactive,inactive,inactive,inactive,inactive
CCCC(=O)O[C@]1(C(=O)CO)CCC2[C@@H]3CCC4=CC(=O)CC[C@]4(C)C3C(O)C[C@]21C (some centres not stated),inactive,inactive,inactive,inactive,inactive,inactive,inactive,inactive,inactive,inactive,inactive,inactive,inactive,inactive,inactive,inactive,inactive,inactive,inactive
CC(=O)OC1CCC2C3CCc4cc(O)ccc4C3CCC12C (configuration not stated),inactive,inactive,inactive,inactive,inactive,inactive,inactive,inactive,inactive,inactive,inactive,inactive,inactive,inactive,inactive,inactive,inactive,inactive,inactive
OCC1OC([S-])[C@H](O)C(O)C1O.[Au+] (some centres not stated),inactive,inactive,inactive,inactive,inactive,inactive,inactive,inactive,inactive,inactive,inactive,inactive,inactive,inactive,inactive,inactive,inactive,inactive,inactive
CCC(CCC(C)C1CCC2C3CC=C4CC(O)CC[C@@]4(C)C3CC[C@@]12C)C(C)C (some centres not stated),inactive,inactive,inactive,inactive,inactive,inactive,inactive,inactive,inactive,inactive,inactive,inactive,inactive,inactive,inactive,inactive,inactive,inactive,inactive
CNC1CC(N)[C@H](O)[C@@H](O[C@@H]2OC(CO)C3OC4(OC(C(N)CO)C(O)C(O)C4O)O[C@@H]3[C@H]2O)C1O (some centres not stated),inactive,inactive,inactive,inactive,inactive,inactive,inactive,inactive,inactive,inactive,inactive,inactive,inactive,inactive,inactive,inactive,inactive,inactive,inactive
CCOC(=O)C1=CC(OC(CC)CC)C(NC(C)=O)C(N)C1 (configuration not stated),,inactive,inactive,inactive,inactive,inactive,inactive,inactive,inactive,inactive,,inactive,inactive,,inactive,inactive,inactive,,inactive
COC1C=CO[C@@]2(C)Oc3c(C)c(O)c4c(O)c(c(C=NN5CCN(C)CC5)c(O)c4c3C2=O)NC(=O)/C(C)=C\C=CC(C)C(O)[C@@H](C)C(O)C(C)[C@H](OC(C)=O)C1C (some centres not stated),inactive,20.3 µM (active),4.78 µM (active),5.36 µM (active),4.26 µM (active),4.26 µM (active),3.55 µM (active),6.75 µM (active),4.78 µM (active),4.26 µM (active),0.953 µM (active),4.78 µM (active),953 nM (active),536 nM (active),251 nM (active),251 nM (active),282 nM (active),1.07 µM (active),2 µM (active)
CN1CC(=O)N=C1N,,inactive,inactive,inactive,inactive,inactive,inactive,inactive,inactive,inactive,inactive,inactive,inactive,inactive,inactive,inactive,inactive,inactive,inactive
C[C@]12CCC(=O)C=C1CCC1C2C(=O)C[C@]2(C)C1CC[C@]2(O)C(=O)CO (some centres not stated),inactive,inactive,inactive,inactive,inactive,inactive,inactive,inactive,inactive,inactive,inactive,inactive,inactive,inactive,inactive,inactive,inactive,inactive,inactive
CC(=O)N[C@H](CC(C)C)C(=O)O,,inactive,inactive,inactive,inactive,inactive,inactive,inactive,inactive,inactive,inactive,inactive,inactive,inactive,inactive,inactive,inactive,inactive,inactive
